# PubChem BioAssay (NCATS)
# Values joined by “and” are separate entries in the source; they are usually repeats but may differ in a detail not shown here. Identical values can stand only once. Results filed as inconclusive are left out. Unmarked numbers belong to inactive results. Active and inactive are the calls of the source. Unless noted, calls follow the shape of the dose curve; as a rule, active = well fitted curve in either direction with a large enough effect (not every such curve was filed as active); inconclusive = small, poorly fitted or top-dose-only effect, or another doubt; inactive = flat fitted curve, though single readings scatter.
# Legend:
# [1] = target: Cytochrome P450 1A2 (Homo sapiens) (UniProt P05177); experiment: p450-cyp1a2 (AID 410; calls by dose curve; also: potency is read from the fitted curve at half-maximal effect;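 as to activity change, negative = inhibition: -100% = full effect of reference inhibitor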)
# Sequence of Cytochrome P450 1A2 (Homo sapiens) (P05177 whole entry, looked up): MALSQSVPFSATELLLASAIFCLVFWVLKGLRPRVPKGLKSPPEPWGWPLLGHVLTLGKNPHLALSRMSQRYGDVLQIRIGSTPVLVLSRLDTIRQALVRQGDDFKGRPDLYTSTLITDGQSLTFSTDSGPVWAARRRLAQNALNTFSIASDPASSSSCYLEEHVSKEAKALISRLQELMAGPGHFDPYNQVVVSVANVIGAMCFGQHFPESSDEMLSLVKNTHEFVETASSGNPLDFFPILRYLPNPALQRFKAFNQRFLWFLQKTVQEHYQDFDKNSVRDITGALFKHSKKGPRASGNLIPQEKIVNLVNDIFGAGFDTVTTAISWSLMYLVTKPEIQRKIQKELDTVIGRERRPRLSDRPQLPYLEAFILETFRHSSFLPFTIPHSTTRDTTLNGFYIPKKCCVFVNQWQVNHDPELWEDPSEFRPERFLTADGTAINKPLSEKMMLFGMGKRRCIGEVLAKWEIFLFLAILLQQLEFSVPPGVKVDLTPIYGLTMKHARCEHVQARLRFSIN
# In short: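 O-Demethylation of luciferin 6' methyl ether by human CYP1A2 is monitored as luciferase luminescence. Substrate sits at Km (100uM); enzyme is 20nM. Values are scaled to 57 uM furafylline as maximal inhibition.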
# [2] = NFAT Signaling Pathway (AID 444); conditions: Jurkat NFAT-bla M1, carbachol, beta-lactamase ratio, 5 h; at 38 µM (top of the series) unless noted;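 also: carbachol stimulus at about its EC50 of 1 µM final; % is scaled to controls: 0 for no effect and ±100 for the full control effect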
# In short: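 Jurkat cells carrying an NFAT-driven β-lactamase reporter and co-transfected muscarinic M1 receptor were treated with compound plus carbachol (1 uM final, an EC50 level) for 5 h at 37 °C. CCF4 loading followed for 1 h at RT; 460/530 nm ratio gave %activity.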
# [3] = AP1 Signaling Pathway (AID 357); conditions: ME-180 (cervical carcinoma) AP-1-bla reporter, EGF-induced, beta-lactamase ratio, 5 h; at 38 µM (top of the series) unless noted;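 also: ME-180 reporter cells stimulated with EGF at its EC50 level; % is scaled to controls: 0 for no effect and ±100 for the full control effect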
# In short: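 Titration-series screen for positive or negative modulators of EC50 EGF-induced signaling in ME-180 cells carrying an AP-1-driven beta-lactamase reporter. After 5 hours at 37 degrees Celsius, CCF4 460nm/530nm emission ratio gave %Activity; AC50 values derived.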
SMILES,Potency [1],"activity change, negative = inhibition [2]","activity change, negative = inhibition [3]"
O=c1oc(Cl)c(Cl)c2ccccc12,1 µM (active),-53.3% (active),
O=C(O)/C=C/c1ccc(O)c(O)c1,,-10.8% [at 17.2 µM],5.87% [at 17.2 µM]
CN(C)CCC(c1ccc(Br)cc1)c1ccccn1 (stereo not drawn),,-90.1% [at 17.2 µM] (active),14% [at 17.2 µM]
CN(C)CCCc1cc(C(=O)Nc2ccc(-c3ccncc3)cc2)ccc1O,39.8 µM (active),,
CN(C)S(=O)(=O)c1ccc2c(c1)/C(=C/c1cc3c([nH]1)CCCC3)C(=O)N2,0.316 µM (active),,
NCCCCN=C(N)N,,-4.07%,-8.22%
CCCCCCCC/C=C\CCCCCCCC(=O)NCCc1ccc(O)c(O)c1,20 µM (active),,
COc1cc2c(CCNC(C)=O)c[nH]c2cc1O,31.6 µM (active),3.14%,
N#C/C(=C\c1ccc(O)c(O)c1)C(=O)NCCc1ccccc1,10 µM (active),,
CCCc1c(-c2ccc(O)cc2)nn(-c2ccc(O)cc2)c1-c1ccc(O)cc1,15.8 µM (active) and 20 µM (active),,
CCc1ccc2c(-c3cccc(Cl)c3)nc(=O)n(CC)c2n1,0.126 µM (active),,
Fc1ccc(CN(C2=NCCN2)c2c(Cl)cccc2Cl)cc1,inactive,-21.2%,
C=C1C(=O)O[C@@H]2[C@H]3O[C@]3(C)CCC=C(C)CC[C@@H]12,10 µM (active),,
O=C1Nc2ccc(I)cc2/C1=C/c1cc(Br)c(O)c(Br)c1,2.51 µM (active) and 794 nM (active),-120% (active),
COc1ccccc1N1CCN(CCN(C(=O)c2ccc(F)cc2)c2ccccn2)CC1,,-0.748%,1.26%
Oc1cc(O)c2c(c1)O[C@H](c1ccc(O)c(O)c1)[C@@H](O)C2,inactive,,
CC1CNCCN1S(=O)(=O)c1cccc2cnccc12 (stereo not drawn),,4.83% [at 17.2 µM],2.59% [at 17.2 µM]
CC(C)(C)c1cc(/C=C(\C#N)C(N)=S)cc(C(C)(C)C)c1O,12.6 µM (active),-95.5% (active),
N[C@@H](CS(=O)O)C(=O)O,inactive,,
C[N+](C)(C)CC=O,,-6.7%,3.33%
NC1(C(=O)O)CCCCC1,,3%,-0.957%
